These results are taken from PubChem BioAssay (Tox21).

Inconclusive results are not listed. The source made the active and inactive calls. Calls come from the whole dose curve.

A short description of the assay: qHTS assay to identify small molecule agonists of the endoplasmic reticulum stress response signaling pathway - cell viability counter screen (AID 1159517). Note: nearly all actives have a fitted effect of over 50% in size. Particulars: ESRE-bla HeLa viability, CellTiter-Glo luminescence, 5 h; series mostly up to 61 µM. The text has this:
U.S. Tox21 Program National Center for Advancing Translational Sciences [NCATS] NIH Chemical Genomics Center [NCGC] U.S. Environmental Protection Agency [EPA] National Institutes of Environmental Health Sciences [NIEHS] National Toxicology Program [NTP] U.S. Food and Drug Administration [FDA] Tox21 Assay Overview: Endoplasmic Reticulum (ER) plays an important role in cellular signaling, protein folding/maturation, stress response, lipid biosynthesis, calcium storage and release etc. Under stress conditions, proteins in ER misfold or unfold, and leading to the expression of ER stress responsive genes. ER stress has been associated with a variety of pathophysiological conditions such as cancer, inflammation, neurodegenerative diseases, diabetes, ischemic heart disease etc. To identify the compounds that induce ER stress response, an ER stress reporter cell line, CellSensor ESRE-bla HeLa (Life Technologies, Carlsbad, CA) containing a beta-lactamase reporter gene under control of the Endoplasmic reticulum Stress Response Element (ESRE) was used to screen Tox21 10K compound library. The cytotoxicity of the Tox21 compound library against the ESRE-bla HeLa cell line was tested in parallel by measuring cell viability using the CellTiter-Glo assay in the same wells.
Tox21 Assay Protocol Summary: ESRE-bla HeLa cells were dispensed at 1,500 cells/6 uL of assay medium per well into black wall/clear-bottom 1536-well plates using a Multidrop Combi (ThermoFisher Scientific, Waltham, MA) dispenser. After the assay plates were incubated at 37 C and 5% CO2 for an overnight, 23 nL of compounds dissolved in DMSO, positive controls or DMSO only was transferred to the assay plate by a Pintool station (Kalypsys, San Diego, CA). The assay plates were incubated at 37 C and 5% CO2 for 5 hr. One uL of LiveBLAzer B/G FRET substrate (Life Technologies) was added using a FRD (Flying Reagent Dispenser, Aurora Discovery, San Diego, CA) and the plates were incubated at room temperature for 2 hr. Fluorescence intensity (405 nm excitation, 460 nm and 530 nm emissions) was measured using an Envision plate reader (PerkinElmer, Shelton, CT). For cytotoxicity, 4 ul/well of CellTiter-Glo reagent was added into the assay plates using an FRD. After 30 min incubation at room temperature, the luminescence intensity was measured using a ViewLux plate reader (PerkinElmer).
In general terms: qHTS replaces the single test concentration by a dilution series.
For `Cc1cccc(N)c1`, the result was inactive.

Turning to `CCCCC(CC)C(=O)Cl` (stereo not given), the result was inactive. Next, `N#CN=C(N)N`: “inactive”; `COC(C)(C)CCCC(C)C/C=C/C(C)=C/C(=O)OC(C)C` (stereo not given): “inactive”. Next, `Nc1cc(Cl)cc(Cl)c1`: “inactive”. With `C=CC#N` the entry was “inactive”; with `COP(=S)(OC)Oc1ccc(SC)c(C)c1`, “inactive”.

For `OCC(O)CCl` (stereo not given), the outcome was inactive. `O=C(O)c1cc(Oc2ccc(C(F)(F)F)cc2Cl)ccc1[N+](=O)[O-]`: the compound was called inactive. Take `Nc1ccc(N)cc1`: the result was inactive. Next, `CCCOC(=O)c1ccccc1C(=O)OCCC`: “inactive”; `CC[N+](=O)[O-]`: “inactive”; `Nc1nc(N)nc(NC2CC2)n1`: “inactive”. Next, `Oc1c(Br)cc(Br)cc1Br`: “inactive”; `CNC(=O)O/N=C/C(C)(C)SC`: “inactive”; `Cc1cc(O)ccc1Cl`: “inactive”. `CC(C)CCCCCCOC(=O)c1ccccc1C(=O)OCCCCCCC(C)C`: the compound was classed as inactive. Regarding `Sc1ccccc1`, the compound was called inactive. Next, `CCSC(=O)N1CCCCCC1`: “inactive”; `CC12CC1(C)C(=O)N(c1cc(Cl)cc(Cl)c1)C2=O` (stereo not given): “inactive”. With `CSc1nnc(C(C)(C)C)c(=O)n1N` the entry was “inactive”; with `CCNc1nc(Cl)nc(NC(C)C)n1`, “inactive”.

Regarding `[N-]=[N+]=CC(=O)OC[C@H](N)C(=O)O`, the call was inactive. Next, `CCOC(=O)CC(SP(=O)(OC)OC)C(=O)OCC` (stereo not given): “inactive”; `COP(=S)(OC)SCN1C(=O)c2ccccc2C1=O`: “inactive”; `C=CCN=C=S`: “inactive”. Next, `CC(C)(C)C(=O)CCl`: “inactive”. With `CN(C)NC(=O)CCC(=O)O` the entry was “inactive”. On to `C[C@]12CC[C@H](O)CC1=CC[C@@H]1[C@@H]2CC[C@]2(C)C(=O)CC[C@@H]12`, for which the outcome was inactive. With `Cc1ccc(O)c(C)c1` the entry was “inactive”; with `Cc1cc(Cl)ccc1OC(C)C(=O)O` (stereo not given), “inactive”. With `C/C=C/c1ccc2c(c1)OCO2` the entry was “inactive”. Next, `Cc1cccc(N)c1C`: “inactive”; `CCOP(=S)(OCC)Oc1ccc([N+](=O)[O-])cc1`: “inactive”; `Cc1ccccc1N`: “inactive”. As for `Cc1cccc(C)c1NC(=O)CN1CCCC1=O`, the compound was called inactive. With `C=CC(=O)OCC(CC)CCCC` (stereo not given) the entry was “inactive”. Next, `Nc1ccc([As](=O)(O)O)cc1`: “inactive”. With `CNC(=O)O/N=C/C(C)(C)S(C)=O` (stereo not given) the entry was “inactive”; with `N#Cc1ccccn1`, “inactive”.
